# Bioassay records (PubChem BioAssay)
# proKLK7 act: proKLK7 zymogen activators, primary screen, biochemical, fluorescence intensity; Kallikrein-7 (Homo sapiens), P49862; purified proKLK7, EDANS-DABCYL substrate fluorescence; 100% is mature enzyme control, 0% vehicle; activation, % at 7 µM; 0.9% of 370,000 active;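 active = activation above the mean of all tested compounds plus 3 SD, computed per campaign excluding outliers beyond control limits, cut at about 13% in these data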
# ADAM10 inh: human ADAM10 inhibitors, primary screen, biochemical, QFRET, HTS; recombinant ADAM10, EDANS/DABCYL FRET peptide cleavage, 3 h; 0.62% of 370,000 active; Disintegrin and metalloproteinase domain-containing protein 10 (Homo sapiens), O14672; inhibition, % at 7 µM;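 active = inhibition above a per-campaign cutoff equal to the mean of compounds falling between control-based bounds plus 3 SD, cut at about 20% in these data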;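 also: 0% = DMSO wells while the 100% control is not disclosed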
# HGIII-sPLA2 inh: human group III sPLA2 inhibitors, primary screen, biochemical, QFRET, BODIPY PC-A2 liposome substrate. Group 3 secretory phospholipase A2 (Homo sapiens), Q9NZ20. QFRET BODIPY PC-A2 liposome hydrolysis, fluorescence. inhibition, % at 12.2 µM. 0.56% of 370,000 active. AID 743126, 2013;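 active = inhibition above mean plus 3 SD of compounds lying within the high and low control bounds, cut at about 19% in these data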;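 also: 0% = median of test compound wells and 100% = no enzyme DMSO wells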
# ADAM17 inh: ADAM17 inhibitors, primary screen, biochemical, QFRET; Disintegrin and metalloproteinase domain-containing protein 17 (Homo sapiens), P78536; recombinant ADAM17, EDANS/DABCYL FRET peptide cleavage; inhibition, % at 6.95 µM; 0.83% of 370,000 active; AID 720648, 2013;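 active = inhibition above the mean of compounds lying between control limits plus 3 SD, set per campaign, cut at about 8.5% in these data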;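 also: 0% = DMSO-only wells as the low control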
# PLC-beta3 inh: human PLC-beta3 inhibitors, primary screen, biochemical, fluorescence; 0.18% of 370,000 active; Purified PLC-beta3, fluorogenic substrate; inhibition, % at 12.2 µM; 1-phosphatidylinositol 4,5-bisphosphate phosphodiesterase beta-3 (Homo sapiens), Q01970;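 also: 0% = median of compound wells on plate and 100% = full blocker control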
# PLC-gamma1 inh: PLC-gamma1 enzyme inhibitors, primary screen, biochemical, fluorescence, purified enzyme. 1-phosphatidylinositol 4,5-bisphosphate phosphodiesterase gamma-1 (Homo sapiens), P19174. fluorogenic substrate. inhibition, % at 12.2 µM. 0.84% of 370,000 active. AID 720700, 2013; in the data active = inhibition above about 9.5%
# PLCgamma1 ctr: PLC-gamma1 enzyme inhibitors, counter-screen for PLC-beta3 inhibitor project, biochemical, fluorescence; shares compounds with PLC-gamma1 inh; purified PLC-gamma1, fluorogenic substrate; inhibition, % at 12.3 µM; 3.1% of 3,300 active; AID 743258, 2014; in the data active = inhibition above about 9.5%
# PLCb3 confirm: PLC-beta3 inhibitor confirmation, biochemical, fluorescence, purified enzyme; shares compounds with PLC-gamma1 inh; fluorogenic substrate fluorescence; inhibition, % at 12.3 µM; 1% of 3,300 active; AID 743261, 2014
# Numbers without * were called inactive; i = inactive; · = no result given. Most compounds without a hit are left out; they make up all but 3.4% or so of the library. Rule as the data show it, unless noted: active = inhibition above about 11%; inactive = the rest.
SMILES,proKLK7 act,ADAM10 inh,HGIII-sPLA2 inh,ADAM17 inh,PLC-beta3 inh,PLC-gamma1 inh,PLCgamma1 ctr,PLCb3 confirm
CCOC(=O)NC(Nc1nnc(SCC)s1)(C(F)(F)F)C(F)(F)F,0,10,8,2,6,11*,-7,-5
COc1ccc(C(C)=O)cc1CC1(C)C(=O)Nc2ccc(OC(F)(F)F)cc21 (centres undefined),0,-5,-10,0,3,0,·,·
C[C@H](CO)N1C[C@H](C)[C@@H](CN(C)C(=O)Nc2ccc(-c3cccs3)cc2)OCc2cn(nn2)CCCC1=O,2,-38,1,-12,-77,-53,·,·
COc1cc(C23CCCN(CCC(C(C)(C)C)C2)C32OCCO2)cc(OC)c1OC (centres undefined),0,-1,-11,2,2,11*,2,4
CCNC(=S)N1CCN(c2ccccc2OCC)CC1,0,0,6,6,2,2,·,·
COc1ccc(C(C)NC(=S)NCc2ccc(F)cc2)cc1OC (centres undefined),0,5,16,-4,-7,17*,3,3
Cc1ccc2oc(=O)c3cc(C(=O)NCCCN4CCC(C)CC4)sc3c2c1,1,4,0,1,6,2,·,·
Cc1ccc2c(CN3CC(C)CC(C)C3)cc(=O)oc2c1C (centres undefined),-1,3,9,6,5,11*,-8,-7
CCOC(=O)C1=C(CC)Nc2ccccc2N=C1NC(=O)Cn1cnc2ccccc2c1=O,0,1,0,2,8,9.5*,-7,-3
CCOC(=O)CNc1c(-c2ccc(O)cc2)nc2ccc(Cl)cn12,-5,-95,2,-30,i,-429,·,·
COCCCNc1nc2ccccc2nc1NS(=O)(=O)c1ccc(C)cc1C,6,-259,-21,-98,-201,-134,·,·
CCOC(=O)N1CCN(C(=O)c2cc(-c3ccc(OCC)cc3)nc3ccccc23)CC1,-24,-422,1,-139,i,i,·,·
CN(C)c1ccc(NC(=O)C(=O)NCCOc2ccccc2)cc1,0,2,0,-1,2,-1,·,·
O=C1C=CC(=O)N1c1ccc(O)cc1,0,-5,8,-2,-6,2,·,·
COC(=O)C1=C(C)N(Cc2cccc(C(F)(F)F)c2)C(=NCc2cc(OC)c(OC)c(OC)c2)NC1c1ccc(F)cc1 (centres undefined),0,-10,-15,-2,3,2,·,·
CC(C)n1ncc(C(N)=O)c1N,0,7,14,7,2,9.8*,-3,3
Cc1nc(SCC(=O)Nc2cc(S(=O)(=O)N3CCOCC3)ccc2Cl)nc(C)c1C,-1,-3,-3,-2,-1,11*,-3,1
CCN1CCCCC(NC(=O)c2ccc(F)cc2)C1=O (centres undefined),0,-7,13,-7,1,2,·,·
C=CCOc1ccc(/C(O)=C2/C(=O)C(=O)N(CCCN3CCOCC3)C2c2ccccc2)cc1 (centres undefined),0,10,7,3,1,11*,-4,-2
CN(C)c1ccc(NC(=O)Nc2ccc3c(c2)c(=O)n(C)n3Cc2ccccc2)cc1,-1,-179,9,-48,-146,-124,·,·
CCOC(=O)c1ccccc1NC(=O)c1cn(-c2ccc(C)c(C)c2)c(=O)c2ccccc12,0,3,6,3,2,9.9*,-3,-4
CC(C)c1[nH]nc2c1C(c1ccc(OC(=O)c3ccco3)cc1)C(C#N)=C(N)O2 (centres undefined),0,7,-6,-3,-1,-1,·,·
CCC(=O)N(Cc1cc(=O)[nH]c2ccccc12)c1ccc(C)cc1C,1,-7,-9,-6,-4,-1,·,·
